Drawing on PubChem BioAssay (NCATS), this text covers outcome for 30 compounds.

The source made the active and inactive calls. Unless noted, calls follow the shape of the dose curve; as a rule, active = well fitted curve in the direction sought with a large enough effect (not every such curve was filed as active); inconclusive = small, poorly fitted or top-dose-only effect, or effect the other way, or another doubt; inactive = no such curve, though single readings can be large or run the other way.

Sequence of Pyruvate kinase PKM (Homo sapiens) (P14618 whole entry, looked up): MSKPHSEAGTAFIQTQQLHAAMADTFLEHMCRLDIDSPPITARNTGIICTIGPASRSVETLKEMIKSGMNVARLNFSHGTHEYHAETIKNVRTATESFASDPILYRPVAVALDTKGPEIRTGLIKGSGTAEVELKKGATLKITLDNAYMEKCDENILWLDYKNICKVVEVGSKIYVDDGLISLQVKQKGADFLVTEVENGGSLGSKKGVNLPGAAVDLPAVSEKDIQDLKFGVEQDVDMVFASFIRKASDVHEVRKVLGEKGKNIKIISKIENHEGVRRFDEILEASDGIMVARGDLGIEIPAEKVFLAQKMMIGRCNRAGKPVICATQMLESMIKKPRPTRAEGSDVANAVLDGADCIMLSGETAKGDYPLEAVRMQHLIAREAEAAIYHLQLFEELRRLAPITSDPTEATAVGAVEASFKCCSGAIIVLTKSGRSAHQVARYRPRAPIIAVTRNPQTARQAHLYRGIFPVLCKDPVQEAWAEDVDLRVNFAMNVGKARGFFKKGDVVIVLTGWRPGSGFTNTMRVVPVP
Sequence of Alpha-galactosidase (Coffea arabica) (Q42656 whole entry, looked up): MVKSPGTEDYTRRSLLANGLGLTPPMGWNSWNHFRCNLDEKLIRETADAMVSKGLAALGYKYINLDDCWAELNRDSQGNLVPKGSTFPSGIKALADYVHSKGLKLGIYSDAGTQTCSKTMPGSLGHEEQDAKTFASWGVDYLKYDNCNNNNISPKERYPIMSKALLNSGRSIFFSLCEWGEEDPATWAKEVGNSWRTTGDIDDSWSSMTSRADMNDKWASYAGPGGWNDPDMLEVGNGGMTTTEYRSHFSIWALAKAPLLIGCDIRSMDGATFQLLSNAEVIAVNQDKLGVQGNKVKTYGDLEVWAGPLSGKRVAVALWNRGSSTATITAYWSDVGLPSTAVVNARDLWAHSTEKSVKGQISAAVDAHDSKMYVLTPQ

The first experiment deals with Pyruvate kinase PKM (Homo sapiens) (UniProt P14618). The experiment is described as follows: qHTS Assay for Activators of Human Muscle Pyruvate Kinase (AID 954). The settings on record: purified human muscle pyruvate kinase, luciferase-coupled luminescence, 1 h; series mostly up to 57.5 µM. In a few lines:
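A coupled luminescent readout tracked ATP made from ADP by purified PKM2. Final conditions included 0.1 nM enzyme, PEP and ADP at 0.5 and 0.1 mM, pH 7.2 imidazole buffer with BSA, and a one-hour room-temperature reaction.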
`CN[C@@H]1C[C@@H](c2ccc(Cl)c(Cl)c2)c2ccccc21`: the compound was called inactive.
The same measure, in the same setting: the entry for `O=C(O)CC[N+](=O)[O-]` is “inactive”.
Still for that read-out and setting: in the case of `CC(=O)NCCc1c[nH]c2ccccc12` it was “inactive”.
Consider `C[C@]12N[C@H](Cc3ccccc31)c1ccccc12`, for which the compound was classed as inactive.
Still for that read-out and setting: the entry for `CCCN1CCC[C@H](c2cccc(O)c2)C1` is “inactive”; for `CNCCc1c[nH]c2ccc(O)cc12` it is “inactive”.
On the same count and under the same terms, the entry for `c1ccc(CCCN2CCN(CCOC(c3ccccc3)c3ccccc3)CC2)cc1` is “inactive”; for `O=C(O)Cc1cnc[nH]1` it is “inactive”; for `O=C1CCCN1CC#CCN1CCCC1` it is “inactive”.
Take `COc1ccc2c(c[n+](C)c3c4cc5c(cc4ccc23)OCO5)c1OC`: the compound was called inactive.
As to `NCCc1c[nH]c2ccc(O)cc12`, the compound was classed as inactive.
Still for that read-out and setting: in the case of `NCCc1c[nH]c2ccccc12` it was “inactive”; in that of `Cc1nccc2c1[nH]c1ccccc12`, “inactive”; in that of `c1ccc2sc(C3(N4CCCCC4)CCCCC3)cc2c1`, “inactive”.
As to `Cc1c(C(=O)c2cccc3ccccc23)c2cccc3c2n1[C@H](CN1CCOCC1)CO3`, the compound was classed as inactive.
On the same count and under the same terms, the entry for `Clc1cnc(Oc2ccc(Oc3ncc(Cl)cc3Cl)cc2)c(Cl)c1` is “inactive”.
As for `S=C(NC1CCCCC1)N1CCC(c2cnc[nH]2)CC1`, the compound was classed as inactive.
Take `C#CCOC(=O)C1=CCCN(C)C1`: the compound was called inactive.
Same read-out and setting: in the case of `NC(=NCCC[C@H](N)C(=O)O)N[N+](=O)[O-]` it was “inactive”; in that of `NCc1cc(=O)[nH]o1`, “inactive”.
Regarding `CC1=NN=C(c2ccc(N)cc2)c2cc3c(cc2C1)OCO3`, the outcome was inactive.
On the same count and under the same terms, in the case of `CCCN(CCC)[C@@H]1CCc2ccc(O)cc2C1` it was “inactive”; in that of `C[C@@H]1O[C@H](C[N+](C)(C)C)C[C@H]1O`, “inactive”; in that of `Cn1cnc(CCN)c1`, “inactive”.
Take `CCCN1CCO[C@@H]2c3cc(O)ccc3OC[C@H]21`: the compound was classed as inactive.
On the same count and under the same terms, the entry for `NC(N)=NOCCC(N)C(=O)O` (stereo not drawn) is “inactive”.
The same measure, in the same setting: the entry for `CC[C@@]1(O)C(=O)OCc2c1cc1n(c2=O)Cc2cc3ccccc3nc2-1` is “inactive”; for `CC(C)Oc1cccnc1N(C)C1CCN(Cc2ccccc2)CC1` it is “inactive”.

For the next experiment, the target named is Alpha-galactosidase (Coffea arabica) (UniProt Q42656). The experiment is described as follows: Counterscreen for Glucocerebrosidase Inhibitors: qHTS Assay for Coffee Bean alpha-Galactosidase at pH 4.5 (AID 957; active = well fitted curve in the direction sought with a large enough effect). The settings on record: purified coffee bean alpha-galactosidase, fluorogenic substrate; series mostly up to 76.9 µM. In a few lines:
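Quantitative HTS of compounds (0.7 nM to 77 uM) against coffee bean alpha-galactosidase at pH 4.5, measuring 4-methylumbelliferone fluorescence released from 80 uM substrate.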
As for `CN[C@@H]1C[C@@H](c2ccc(Cl)c(Cl)c2)c2ccccc21`, the compound was called inactive.
The same measure, in the same setting: in the case of `Cc1cccc(C#Cc2ccccc2)n1` it was “inactive”.
For `C#CCOC(=O)C1=CCCN(C)C1`, the outcome was inactive.
On the same count and under the same terms, in the case of `CC1=NN=C(c2ccc(N)cc2)c2cc3c(cc2C1)OCO3` it was “inactive”; in that of `C[C@]12C[C@H](O)[C@H]3[C@@H](CCC4=CC(=O)CC[C@@]43C)[C@@H]1CC[C@@H]2C(=O)CO`, “inactive”.
